The values that follow come from ChEMBL document CHEMBL1961873, “Compounds: GSK PKIS; Assays: Nanosyn kinase panel” (2012).

Experiment [1] concerns the target Sphingosine kinase 1 (Homo sapiens) (UniProt Q9NYA1). The note with it: at 1 µM.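 Note: mean SPHK1 inhibition value reported from the GSK PKIS kinase panel screen.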
The target in experiment [2] is T1, Sphingosine kinase 2 (Homo sapiens) (UniProt Q9NRA0).
T1 sequence (whole entry): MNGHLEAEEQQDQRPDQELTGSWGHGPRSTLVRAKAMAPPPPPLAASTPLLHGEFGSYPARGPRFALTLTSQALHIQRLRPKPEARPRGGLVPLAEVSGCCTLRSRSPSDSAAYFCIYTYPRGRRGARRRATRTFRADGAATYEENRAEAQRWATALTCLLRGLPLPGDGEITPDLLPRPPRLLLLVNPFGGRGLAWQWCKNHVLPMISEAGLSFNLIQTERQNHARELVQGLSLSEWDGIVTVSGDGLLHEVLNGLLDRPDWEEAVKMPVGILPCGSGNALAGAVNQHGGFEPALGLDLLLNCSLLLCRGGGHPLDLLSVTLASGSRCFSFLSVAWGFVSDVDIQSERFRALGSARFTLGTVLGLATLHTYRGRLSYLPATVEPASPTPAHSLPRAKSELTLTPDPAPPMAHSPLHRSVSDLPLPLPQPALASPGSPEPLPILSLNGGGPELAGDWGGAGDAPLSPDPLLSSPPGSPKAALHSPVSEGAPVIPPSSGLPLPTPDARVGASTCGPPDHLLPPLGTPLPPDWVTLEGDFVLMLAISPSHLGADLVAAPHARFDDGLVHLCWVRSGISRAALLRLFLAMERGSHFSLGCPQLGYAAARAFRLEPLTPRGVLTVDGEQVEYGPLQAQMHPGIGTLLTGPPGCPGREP
The note with it: at 0.1 µM.

Experiment [3] addresses T1, Sphingosine kinase 2 (Homo sapiens). The note with it: at 1 µM.
Experiment [4] concerns the target Casein kinase II subunit alpha (Homo sapiens) (UniProt P68400). The conditions noted are these: at 0.1 µM.
Experiment [5] has the same target. The note with it: at 1 µM.
Experiment [6] addresses T2, Inhibitor of nuclear factor kappa-B kinase subunit alpha (Homo sapiens) (UniProt O15111).
T2 sequence (whole entry): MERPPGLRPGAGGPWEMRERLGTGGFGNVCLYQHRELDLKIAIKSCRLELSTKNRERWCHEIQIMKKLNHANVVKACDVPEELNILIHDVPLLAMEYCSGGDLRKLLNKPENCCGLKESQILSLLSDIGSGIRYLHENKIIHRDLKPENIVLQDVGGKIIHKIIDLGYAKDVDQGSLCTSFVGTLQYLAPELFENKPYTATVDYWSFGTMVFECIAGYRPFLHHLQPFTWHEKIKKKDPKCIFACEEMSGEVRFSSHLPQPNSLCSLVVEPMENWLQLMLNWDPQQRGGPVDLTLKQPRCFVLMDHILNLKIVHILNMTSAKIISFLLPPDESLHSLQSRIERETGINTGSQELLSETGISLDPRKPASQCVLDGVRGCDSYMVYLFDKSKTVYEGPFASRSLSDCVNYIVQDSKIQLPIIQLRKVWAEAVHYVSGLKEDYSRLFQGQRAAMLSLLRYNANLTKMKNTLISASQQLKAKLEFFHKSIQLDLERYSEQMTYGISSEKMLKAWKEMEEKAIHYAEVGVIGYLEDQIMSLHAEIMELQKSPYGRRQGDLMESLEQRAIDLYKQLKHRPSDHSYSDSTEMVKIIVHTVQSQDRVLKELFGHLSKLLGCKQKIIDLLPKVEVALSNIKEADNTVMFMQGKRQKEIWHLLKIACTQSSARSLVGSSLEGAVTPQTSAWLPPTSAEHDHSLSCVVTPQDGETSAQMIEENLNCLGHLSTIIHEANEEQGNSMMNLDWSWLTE
The note with it: at 0.1 µM.

Experiment [7] concerns the target T2, Inhibitor of nuclear factor kappa-B kinase subunit alpha (Homo sapiens). The note with it: at 1 µM.
For experiment [8], the target named is T3, Inhibitor of nuclear factor kappa-B kinase subunit beta (Homo sapiens) (UniProt O14920).
T3 sequence (whole entry): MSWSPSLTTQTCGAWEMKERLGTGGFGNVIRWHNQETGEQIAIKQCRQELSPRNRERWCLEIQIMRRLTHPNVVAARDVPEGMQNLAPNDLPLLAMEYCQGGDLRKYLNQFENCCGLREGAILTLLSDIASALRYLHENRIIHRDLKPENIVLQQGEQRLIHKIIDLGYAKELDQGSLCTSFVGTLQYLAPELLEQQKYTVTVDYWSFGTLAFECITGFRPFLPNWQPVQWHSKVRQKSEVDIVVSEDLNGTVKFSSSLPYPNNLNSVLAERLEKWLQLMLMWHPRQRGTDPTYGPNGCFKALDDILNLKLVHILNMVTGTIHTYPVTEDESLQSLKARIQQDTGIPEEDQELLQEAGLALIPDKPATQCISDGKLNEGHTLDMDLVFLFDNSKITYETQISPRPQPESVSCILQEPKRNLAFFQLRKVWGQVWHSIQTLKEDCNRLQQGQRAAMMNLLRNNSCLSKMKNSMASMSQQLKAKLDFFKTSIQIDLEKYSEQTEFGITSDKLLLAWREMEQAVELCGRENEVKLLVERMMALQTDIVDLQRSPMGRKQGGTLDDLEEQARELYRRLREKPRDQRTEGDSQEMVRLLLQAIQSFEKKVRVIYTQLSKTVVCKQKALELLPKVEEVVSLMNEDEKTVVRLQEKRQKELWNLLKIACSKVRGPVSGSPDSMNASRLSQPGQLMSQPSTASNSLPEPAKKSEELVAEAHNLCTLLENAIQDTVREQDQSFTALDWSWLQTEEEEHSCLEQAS
The conditions noted are these: at 0.1 µM.

In experiment [9] the target is T3, Inhibitor of nuclear factor kappa-B kinase subunit beta (Homo sapiens). The note with it: at 1 µM.
Experiment [10] concerns the target T4, Inhibitor of nuclear factor kappa-B kinase subunit epsilon (Homo sapiens) (UniProt Q14164).
T4 sequence (whole entry): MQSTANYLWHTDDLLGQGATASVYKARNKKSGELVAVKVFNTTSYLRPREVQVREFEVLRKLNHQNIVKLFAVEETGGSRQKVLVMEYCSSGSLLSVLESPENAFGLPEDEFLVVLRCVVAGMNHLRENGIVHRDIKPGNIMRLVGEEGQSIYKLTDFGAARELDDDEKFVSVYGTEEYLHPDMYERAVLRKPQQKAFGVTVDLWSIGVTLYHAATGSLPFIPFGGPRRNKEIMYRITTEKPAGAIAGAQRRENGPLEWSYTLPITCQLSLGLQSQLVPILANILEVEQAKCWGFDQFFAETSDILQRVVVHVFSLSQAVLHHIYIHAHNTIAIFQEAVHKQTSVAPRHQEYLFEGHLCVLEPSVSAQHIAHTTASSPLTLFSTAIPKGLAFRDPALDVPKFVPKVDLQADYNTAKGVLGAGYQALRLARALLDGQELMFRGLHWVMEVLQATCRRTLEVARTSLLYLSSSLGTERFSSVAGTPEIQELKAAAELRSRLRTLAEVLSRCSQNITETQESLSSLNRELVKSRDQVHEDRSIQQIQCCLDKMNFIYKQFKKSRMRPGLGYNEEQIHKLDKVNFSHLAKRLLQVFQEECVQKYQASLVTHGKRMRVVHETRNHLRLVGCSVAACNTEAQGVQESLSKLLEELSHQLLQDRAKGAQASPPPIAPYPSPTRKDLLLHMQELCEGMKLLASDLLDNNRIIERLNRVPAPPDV
The conditions noted are these: at 0.1 µM.

Experiment [11] addresses T4, Inhibitor of nuclear factor kappa-B kinase subunit epsilon (Homo sapiens). The note with it: at 1 µM.
The target in experiment [12] is T5, Serine/threonine-protein kinase Nek1 (Homo sapiens) (UniProt Q96PY6).
T5 sequence (whole entry): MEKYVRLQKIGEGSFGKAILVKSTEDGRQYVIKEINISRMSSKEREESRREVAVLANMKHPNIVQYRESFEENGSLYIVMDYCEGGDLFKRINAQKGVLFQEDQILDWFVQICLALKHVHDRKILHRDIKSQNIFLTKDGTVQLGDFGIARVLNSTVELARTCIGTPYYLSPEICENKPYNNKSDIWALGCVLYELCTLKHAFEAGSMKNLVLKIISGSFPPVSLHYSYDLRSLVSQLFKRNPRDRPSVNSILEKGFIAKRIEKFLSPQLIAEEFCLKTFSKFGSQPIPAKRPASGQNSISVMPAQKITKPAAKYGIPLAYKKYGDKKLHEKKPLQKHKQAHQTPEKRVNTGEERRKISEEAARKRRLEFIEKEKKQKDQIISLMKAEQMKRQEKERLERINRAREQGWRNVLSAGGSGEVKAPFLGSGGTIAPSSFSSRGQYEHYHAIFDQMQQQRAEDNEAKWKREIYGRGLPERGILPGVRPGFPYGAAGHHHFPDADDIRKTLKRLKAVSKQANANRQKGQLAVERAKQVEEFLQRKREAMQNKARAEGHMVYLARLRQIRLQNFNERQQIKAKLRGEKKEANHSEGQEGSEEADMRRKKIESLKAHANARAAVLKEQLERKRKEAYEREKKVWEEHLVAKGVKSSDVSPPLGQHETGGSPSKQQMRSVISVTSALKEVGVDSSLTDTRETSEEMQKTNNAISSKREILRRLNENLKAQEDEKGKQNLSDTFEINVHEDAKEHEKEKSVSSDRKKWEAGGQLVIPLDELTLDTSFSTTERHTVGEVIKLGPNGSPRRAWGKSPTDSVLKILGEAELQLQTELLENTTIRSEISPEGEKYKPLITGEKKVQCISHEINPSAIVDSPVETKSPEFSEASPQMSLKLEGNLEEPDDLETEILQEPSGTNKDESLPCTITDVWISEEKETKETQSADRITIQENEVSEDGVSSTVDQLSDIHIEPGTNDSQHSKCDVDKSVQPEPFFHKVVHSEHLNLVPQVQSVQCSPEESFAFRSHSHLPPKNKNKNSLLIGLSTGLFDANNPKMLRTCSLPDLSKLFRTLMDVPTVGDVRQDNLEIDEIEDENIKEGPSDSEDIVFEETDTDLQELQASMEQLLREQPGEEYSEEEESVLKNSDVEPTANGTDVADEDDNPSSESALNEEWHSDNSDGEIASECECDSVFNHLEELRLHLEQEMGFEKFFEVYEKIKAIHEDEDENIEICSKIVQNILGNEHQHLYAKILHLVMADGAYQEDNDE
The note with it: at 0.1 µM.

Experiment [13] addresses T5, Serine/threonine-protein kinase Nek1 (Homo sapiens). The conditions noted are these: at 1 µM.
The target in experiment [14] is T6, Serine/threonine-protein kinase Nek2 (Homo sapiens) (UniProt P51955).
T6 sequence (whole entry): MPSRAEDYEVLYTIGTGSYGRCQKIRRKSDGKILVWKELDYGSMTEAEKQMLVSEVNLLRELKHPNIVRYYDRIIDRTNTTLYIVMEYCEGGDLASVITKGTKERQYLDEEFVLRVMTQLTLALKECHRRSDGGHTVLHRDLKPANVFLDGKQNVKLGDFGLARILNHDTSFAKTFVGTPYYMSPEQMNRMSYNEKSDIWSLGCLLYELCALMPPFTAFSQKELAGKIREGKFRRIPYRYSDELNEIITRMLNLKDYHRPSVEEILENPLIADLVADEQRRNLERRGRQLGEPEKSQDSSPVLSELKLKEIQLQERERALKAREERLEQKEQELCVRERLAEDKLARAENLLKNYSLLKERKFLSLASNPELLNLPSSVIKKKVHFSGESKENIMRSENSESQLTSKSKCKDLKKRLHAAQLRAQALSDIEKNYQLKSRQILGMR
The note with it: at 0.1 µM.

In experiment [15] the target is T6, Serine/threonine-protein kinase Nek2 (Homo sapiens). The conditions noted are these: at 1 µM.
Experiment [16] has as its target Serine/threonine-protein kinase Nek6 (Homo sapiens) (UniProt Q9HC98). The conditions noted are these: at 0.1 µM.
Experiment [17] shares this target. The note with it: at 1 µM.
Experiment [18] addresses Serine/threonine-protein kinase Nek7 (Homo sapiens) (UniProt Q8TDX7). The conditions noted are these: at 0.1 µM.
Experiment [19] shares this target. The conditions noted are these: at 1 µM.
Experiment [20] concerns the target T7, Serine/threonine-protein kinase Nek9 (Homo sapiens) (UniProt Q8TD19).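 Note: reported value is the mean percent inhibition of NEK9.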
T7 sequence (whole entry): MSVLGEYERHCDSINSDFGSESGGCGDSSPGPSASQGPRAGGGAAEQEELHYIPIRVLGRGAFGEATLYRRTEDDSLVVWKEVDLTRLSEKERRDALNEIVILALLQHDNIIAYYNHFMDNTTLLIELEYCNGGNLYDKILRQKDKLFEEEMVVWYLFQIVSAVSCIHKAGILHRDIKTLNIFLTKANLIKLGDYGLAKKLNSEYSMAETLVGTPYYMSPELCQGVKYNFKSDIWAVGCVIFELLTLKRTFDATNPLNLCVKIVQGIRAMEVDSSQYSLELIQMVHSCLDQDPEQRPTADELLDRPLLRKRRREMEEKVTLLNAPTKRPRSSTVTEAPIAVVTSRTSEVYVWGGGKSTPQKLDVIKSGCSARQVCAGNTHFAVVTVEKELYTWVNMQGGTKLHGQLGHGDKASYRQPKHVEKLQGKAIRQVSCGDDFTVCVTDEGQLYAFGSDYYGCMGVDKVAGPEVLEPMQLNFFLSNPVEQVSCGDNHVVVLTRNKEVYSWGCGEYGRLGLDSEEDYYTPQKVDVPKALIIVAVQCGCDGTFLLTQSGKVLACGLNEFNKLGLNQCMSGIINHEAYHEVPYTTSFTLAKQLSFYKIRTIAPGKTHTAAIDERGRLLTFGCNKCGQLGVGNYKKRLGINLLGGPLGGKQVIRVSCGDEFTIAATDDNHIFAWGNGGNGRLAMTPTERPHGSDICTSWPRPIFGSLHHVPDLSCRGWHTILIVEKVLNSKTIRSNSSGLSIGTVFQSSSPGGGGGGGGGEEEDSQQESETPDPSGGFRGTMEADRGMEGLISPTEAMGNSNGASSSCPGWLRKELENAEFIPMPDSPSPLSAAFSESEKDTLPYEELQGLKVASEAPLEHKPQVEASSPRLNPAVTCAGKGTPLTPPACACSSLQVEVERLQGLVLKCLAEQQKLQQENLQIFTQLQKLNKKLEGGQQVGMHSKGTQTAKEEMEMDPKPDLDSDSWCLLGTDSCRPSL
The conditions noted are these: at 0.1 µM.

Serine/threonine-protein kinase Nek6 (Homo sapiens), sequence (Q9HC98 whole entry): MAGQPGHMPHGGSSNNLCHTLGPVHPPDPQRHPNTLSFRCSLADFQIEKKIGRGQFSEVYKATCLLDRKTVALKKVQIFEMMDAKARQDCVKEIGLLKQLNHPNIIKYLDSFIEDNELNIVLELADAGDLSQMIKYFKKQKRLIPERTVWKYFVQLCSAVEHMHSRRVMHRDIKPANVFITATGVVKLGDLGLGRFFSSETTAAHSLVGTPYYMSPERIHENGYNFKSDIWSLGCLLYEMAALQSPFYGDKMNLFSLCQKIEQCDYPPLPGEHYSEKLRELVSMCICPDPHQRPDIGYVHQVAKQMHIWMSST
Serine/threonine-protein kinase Nek7 (Homo sapiens), sequence (Q8TDX7 whole entry, looked up): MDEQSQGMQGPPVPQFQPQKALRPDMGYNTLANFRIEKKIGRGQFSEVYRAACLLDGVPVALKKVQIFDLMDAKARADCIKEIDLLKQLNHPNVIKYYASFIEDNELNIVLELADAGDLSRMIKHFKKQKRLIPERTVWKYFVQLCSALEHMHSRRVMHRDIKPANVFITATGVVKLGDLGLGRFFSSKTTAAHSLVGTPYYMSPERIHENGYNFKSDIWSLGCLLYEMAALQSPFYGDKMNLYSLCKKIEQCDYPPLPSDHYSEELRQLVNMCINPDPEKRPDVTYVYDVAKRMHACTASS
Casein kinase II subunit alpha (Homo sapiens), sequence (P68400 whole entry, looked up): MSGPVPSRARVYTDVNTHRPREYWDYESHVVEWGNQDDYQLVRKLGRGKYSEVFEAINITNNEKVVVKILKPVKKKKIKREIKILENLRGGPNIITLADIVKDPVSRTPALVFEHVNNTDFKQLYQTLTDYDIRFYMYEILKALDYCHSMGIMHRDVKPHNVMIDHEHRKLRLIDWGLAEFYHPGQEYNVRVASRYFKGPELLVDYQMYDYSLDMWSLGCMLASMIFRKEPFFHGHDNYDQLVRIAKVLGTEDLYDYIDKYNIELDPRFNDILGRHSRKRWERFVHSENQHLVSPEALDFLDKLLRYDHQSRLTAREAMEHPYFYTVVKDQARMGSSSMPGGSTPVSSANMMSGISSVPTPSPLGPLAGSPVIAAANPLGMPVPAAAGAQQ
Sphingosine kinase 1 (Homo sapiens), sequence (Q9NYA1 whole entry): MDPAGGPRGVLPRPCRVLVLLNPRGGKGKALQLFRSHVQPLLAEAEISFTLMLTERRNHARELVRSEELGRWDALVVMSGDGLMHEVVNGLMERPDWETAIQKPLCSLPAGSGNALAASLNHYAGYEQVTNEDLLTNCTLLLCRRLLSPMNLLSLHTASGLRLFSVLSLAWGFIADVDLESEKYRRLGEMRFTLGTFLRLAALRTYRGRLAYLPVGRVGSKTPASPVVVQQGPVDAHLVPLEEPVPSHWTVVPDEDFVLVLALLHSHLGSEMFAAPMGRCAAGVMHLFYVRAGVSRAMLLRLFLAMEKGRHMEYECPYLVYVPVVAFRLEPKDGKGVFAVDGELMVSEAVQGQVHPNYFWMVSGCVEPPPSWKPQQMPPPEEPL

Take `Fc1ccc(-c2nn3ncccc3c2-c2ccnc(Nc3ccc4c(c3)OCCO4)n2)cc1`: the inhibition in experiment [1] was 0.16%; in experiment [2], 0%; in experiment [3] it was 0.35%; in experiment [4], 2.03%; in [5] it was 0.07%; in experiment [6] it was 9.88%. The inhibition was 7.87% in [7]; 5.46% in experiment [8]; 4.62% in experiment [9]; 5.66% in experiment [10]; 7.06% in experiment [11]; 2.45% in experiment [12]. Moreover, the inhibition was 1.02% in [13]; 5.03% in experiment [14]; 4.48% in [15]; 0.64% in experiment [16]; 3.68% in experiment [17]; 6.98% in experiment [18]. Besides, the inhibition in [19] turned out to be 4.83%; in experiment [20], 6.56%.

As usually defined, the inhibition is the share of the control response that was lost under treatment. Low readings indicate little suppression, high ones strong suppression.
